Test results reported in PubChem BioAssay (NCATS).
Inconclusive results are not listed. A call without a number means that no potency is given here. Calls of active or inactive are those of the source. Unless noted, calls follow the shape of the dose curve; as a rule, active = well fitted curve in the direction sought with a large enough effect; inconclusive = small, poorly fitted or top-dose-only effect, or another doubt; inactive = no such curve, though single readings can be large; an effect the other way counts as inactive or inconclusive.

Test system: not listed separately
Assay: qHTS for differential inhibitors of proliferation of Plasmodium falciparum line HB3 (AID 1886);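 also: parasites grown with compound for 72 h before SYBR Green readout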; also: potency is read from the fitted curve at half-maximal effect
Settings: Potency: Plasmodium falciparum HB3 proliferation inhibition; series mostly up to 28.7 µM

| Compound | Potency |
| --- | --- |
| CCCCCCCCC(=O)NCc1ccc(O)c(OC)c1 | inactive |
| C[N+](C)(C)CCCCCCCCCC[N+](C)(C)C | 1.78 µM (active) |
| NC(N)=N/N=C/c1c(Cl)cccc1Cl | 6.31 µM (active) |
| CC(N)C(=O)OC(C)(C)Cc1ccc(Cl)cc1 (stereo not drawn) | 14.1 µM (active) |
| COC(=O)C1=CCCN(C)C1 | inactive |
| c1ccc2nc(N3CCNCC3)ccc2c1 | inactive |
| COc1ccc(C(=O)N2CCCC2=O)cc1 | inactive |
| CNC(=O)Oc1ccc2c(c1)[C@]1(C)CCN(C)[C@@H]1N2C | 5.01 µM (active) |
| O=C(O)c1nn(Cc2ccc(Cl)cc2Cl)c2ccccc12 | inactive |
| NC(=O)CN1CCCC1=O | inactive |
| NC(N)=NC(=O)c1nc(Cl)c(N)nc1N | 10 µM (active) |
| CC[C@H]1CN2CCc3cc(OC)c(OC)cc3[C@@H]2C[C@@H]1C[C@H]1NCCc2cc(OC)c(OC)cc21 | 0.112 µM (active) |

Test system: not listed separately
Assay: qHTS Assay for Identification of Small Molecule Inducers of Hypoxia Response (AID 2120; active = well fitted curve in the direction sought with a large enough effect in the signal ratio, with a control signal flat, not every such curve was filed as active; the % refers to the signal ratio)
Settings: hypoxia response reporter cells, beta-lactamase ratio readout; series mostly up to 104 µM
Summary of the method: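 Reporter induction read as the CCF4 blue/green (460nm/530nm) emission ratio after 2.5 h dye loading at room temperature. ME-180 HRE-beta-lactamase cells received titrated compounds for 17 h at 37 degrees Celsius; AC50 values derived.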

| Compound | outcome |
| --- | --- |
| COP(=O)(OC)OC=C(Cl)Cl | inactive |
| CN(C)C(=S)SSC(=S)N(C)C | inactive |
| CNC(=O)Oc1cccc2ccccc12 | inactive |
| Oc1c(Br)cc(Br)cc1Br | inactive |
| C[C@@H]1C[C@@H]([C@H](O)CC2CC(=O)NC(=O)C2)C(=O)[C@@H](C)C1 | inactive |

Target: Ferritin light chain (Equus caballus) (UniProt P02791)
Assay: qHTS Validation Assay for Identification of Novel General Anesthetics (AID 2323)
Settings: horse apoferritin, anesthetic-site fluorescent probe displacement; series mostly up to 76.9 µM
Summary of the method: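 Competitive displacement of the profluorescent anesthetic 1-AMA (50% saturated, PBS) from 10 uM apoferritin, 10 min, room temperature. Activity is normalized 380/535 nm fluorescence; concentration-response fitted with a four-parameter Hill equation.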

Sequence of Ferritin light chain (Equus caballus) (P02791 2-175 limits assumed): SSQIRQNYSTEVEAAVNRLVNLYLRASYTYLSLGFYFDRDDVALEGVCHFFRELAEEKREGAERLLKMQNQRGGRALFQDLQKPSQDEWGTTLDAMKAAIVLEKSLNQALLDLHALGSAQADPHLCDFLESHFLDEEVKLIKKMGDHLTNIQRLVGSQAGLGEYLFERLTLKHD

| Compound | outcome |
| --- | --- |
| C[N+](C)(C)CCCCCCCCCC[N+](C)(C)C | inactive |
| CC(N)C(=O)OC(C)(C)Cc1ccc(Cl)cc1 (stereo not drawn) | inactive |
| COC(=O)C1=CCCN(C)C1 | inactive |
| c1ccc2nc(N3CCNCC3)ccc2c1 | inactive |
| COc1ccc(C(=O)N2CCCC2=O)cc1 | inactive |
| O=C(O)c1nn(Cc2ccc(Cl)cc2Cl)c2ccccc12 | inactive |
| NC(=O)CN1CCCC1=O | inactive |
| NC(N)=NC(=O)c1nc(Cl)c(N)nc1N | inactive |
| Brc1c(NC2=NCCN2)ccc2nccnc12 | inactive |

Target: ATP-dependent DNA helicase Q1 (Homo sapiens) (UniProt P46063)
Assay: qHTS Validation Assay for Inhibitors of RecQ-Like Dna Helicase 1 (RECQ1) (AID 2353)
Settings: recombinant RECQ1 helicase DNA unwinding assay; series mostly up to 25.6 µM
Excerpt: Survival of cells and the faithful propagation of the genome depend on elaborate mechanisms of detecting and repairing DNA damage. Treatment of advanced cancer relies on radiation therapy or chemotherapy, which kill cancer cells by causing extensive DNA damage. It is often found, that cancer cells develop resistance to therapy through enhanced activity of DNA repair functions; this has led to an increased interest in developing drugs that interfere with DNA repair, which could sensitize cancer cells to conventional therapy.
This validation qHTS assay pertains to human RECQ1, which is important in resolving abnormal DNA structures formed during replication or homologous recombination. Shutting down the expression of RECQ1 leads to chromosomal instability and higher radiation sensitivity in cultured cells.
The validation assay was a fluorescence quenching based kinetic qHTS for RECQ1 Helicase DNA unwinding. The activity was measured as ATP-dependent separation of a 20-bp DNA duplex extended by 30-nt single-stranded tails (forked duplex). The forked DNA substrate was tagged with rhodamine fluorophore (carboxytetramethyl rhodamine, TAMRA) and BHQ-2 (Black Hole Quencher 2) dark quencher. Strand separation results in an increase in the fluorescence of TAMRA (excitation 525 nm, emission 598 nm). This substrate construct operates in a red-shifted region where very few compound library members have been noted to fluoresce (PubChem AIDs 593 and 594). An additional feature of the assay is the inclusion of 2.5 ug/ml poly (dIdC), to reduce interference by compounds such as DNA intercalators, a major source of false inhibitors.
Opher Gileadi, Structural Genomics Consortium, University of Oxford
Screening Center PI: Austin, C.P.
Screening Center: NIH Chemical Genomics Center [NCGC]
Three uL of reaction buffer (25 mM Tris-HCl (pH 8.0), 5 mM NaCl, 2 mM MgCl2, 1mM DTT, 0.01% Tween- 20, and 2.5 ug/ml poly(dI-dC), including enzyme (50 nM RECQ1T1), were dispensed into a 1536-well Greiner black assay plate via solenoid-valve based nanoliter dispensers. Compounds (23 nl each in columns 5-48) and control (23 nl each in column 2 as dose-response) were transferred via a Kalypsys pintool equipped with a 1536-pin array. The plates were incubated for 15 min at room temperature, and then 1 ul of substrates (200 nM DNA and 2 mM ATP, final concentrations) was added to start the reaction. The plate was transferred into a ViewLux high-throughput CCD imager where the reaction progress was measured in a discontinuous kinetic mode (two reads spaced 2 hours apart, with intermediate room temperature incubation of the covered assay plate) by using standard red-fluorescence optics (excitation filter 525 nm, emission filter 598 nm). Enzyme-free and vehicle (DMSO) controls were included for signal normalization.

Sequence of ATP-dependent DNA helicase Q1 (Homo sapiens) (P46063 whole entry, looked up): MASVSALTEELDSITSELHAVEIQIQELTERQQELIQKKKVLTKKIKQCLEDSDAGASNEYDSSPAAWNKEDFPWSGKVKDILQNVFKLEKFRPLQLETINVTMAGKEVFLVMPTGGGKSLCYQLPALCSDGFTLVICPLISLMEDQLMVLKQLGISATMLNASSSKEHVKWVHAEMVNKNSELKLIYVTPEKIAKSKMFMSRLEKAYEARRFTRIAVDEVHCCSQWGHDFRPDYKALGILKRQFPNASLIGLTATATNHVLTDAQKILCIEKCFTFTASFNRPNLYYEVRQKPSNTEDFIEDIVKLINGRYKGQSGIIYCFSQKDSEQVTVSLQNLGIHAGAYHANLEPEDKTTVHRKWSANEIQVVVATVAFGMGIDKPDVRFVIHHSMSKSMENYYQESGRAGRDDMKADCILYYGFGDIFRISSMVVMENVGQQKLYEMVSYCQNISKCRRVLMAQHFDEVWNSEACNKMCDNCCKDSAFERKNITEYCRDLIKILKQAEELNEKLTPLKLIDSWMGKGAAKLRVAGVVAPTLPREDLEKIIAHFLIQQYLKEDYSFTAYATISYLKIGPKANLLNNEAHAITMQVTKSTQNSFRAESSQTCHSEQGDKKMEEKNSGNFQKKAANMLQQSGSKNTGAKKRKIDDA

| Compound | outcome |
| --- | --- |
| CCCCCCCCC(=O)NCc1ccc(O)c(OC)c1 | inactive |
| CC(N)C(=O)OC(C)(C)Cc1ccc(Cl)cc1 (stereo not drawn) | inactive |
| COC(=O)C1=CCCN(C)C1 | inactive |
| c1ccc2nc(N3CCNCC3)ccc2c1 | inactive |
| COc1ccc(C(=O)N2CCCC2=O)cc1 | inactive |
| O=C(O)c1nn(Cc2ccc(Cl)cc2Cl)c2ccccc12 | inactive |
| NC(=O)CN1CCCC1=O | inactive |
